{"source": "PubChem BioAssay (EPA / NIEHS)", "key": {"[1]": {"target": "Serine/threonine-protein phosphatase PP1-alpha catalytic subunit (Homo sapiens) (UniProt P62136)", "sequence (P62136 whole entry, looked up)": "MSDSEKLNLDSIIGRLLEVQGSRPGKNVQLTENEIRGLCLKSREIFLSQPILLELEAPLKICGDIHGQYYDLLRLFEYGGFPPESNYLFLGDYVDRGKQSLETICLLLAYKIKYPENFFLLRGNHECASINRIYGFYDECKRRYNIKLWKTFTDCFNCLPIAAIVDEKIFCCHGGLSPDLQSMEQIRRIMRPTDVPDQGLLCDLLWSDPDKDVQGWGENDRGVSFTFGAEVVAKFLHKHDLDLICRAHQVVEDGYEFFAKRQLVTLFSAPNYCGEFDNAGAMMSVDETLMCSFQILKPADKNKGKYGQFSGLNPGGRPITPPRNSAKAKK", "assay": "NVS_ENZ_hPPP1CA: NovaScreen (NVS) Enzymatic Assay for human Protein Phosphatase 1 Aatalytic subunit Alpha (PPP1CA) (AID 2283200)", "procedure,_shortened": "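Recombinant enzyme activity read by fluorescence with electrophoretic mobility shift separating substrate from product, 1.33 h after dosing; loss of signal vs DMSO baseline. Primary screen in duplicate at 25 uM; actives retested in concentration-response up to 50 uM.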"}, "[2]": {"target": "Tyrosine-protein phosphatase non-receptor type 11 (Homo sapiens) (UniProt Q06124)", "assay": "NVS_ENZ_hPTPN11: NovaScreen (NVS) Enzymatic Assay for human Protein Tyrosine Phosphatase Non-receptor Type 11 (PTPN11) (AID 2283202)", "procedure,_shortened": "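Recombinant human PTPN11 activity on a fluorescent substrate, with substrate/product separated by electrophoretic mobility shift; read 0.5 h after dosing, loss of signal vs DMSO. Duplicate 25 uM screen, then concentration-response up to 50 uM.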"}, "[3]": {"target": "human Phosphatase and Tensin Homolog (PTEN), PTEN (gene 5728) (UniProt P60484)", "assay": "NVS_ENZ_hPTEN: NovaScreen (NVS) Enzymatic Assay for human Phosphatase and Tensin Homolog (PTEN) (AID 2283203)", "method": "(§1) NVS_ENZ_hPTEN is a biochemical, single-readout assay that uses extracted gene-proteins in a cell-free assay. Measurements were taken 1 hour after chemical dosing in a 384-well plate.NVS_ENZ_hPTEN is one of one assay component(s) measured or calculated from the NVS_ENZ_hPTEN assay. It is designed to make measurements of enzyme activity, a form of enzyme reporter, as detected with fluorescence intensity signals by Fluorescence and electrophoretic mobility shift technology.Data from the assay component NVS_ENZ_hPTEN was analyzed into 1 assay endpoint. This assay endpoint, NVS_ENZ_hPTEN, was analyzed in the positive analysis fitting direction relative to DMSO as the negative control and baseline of activity. Using a type of enzyme reporter, loss-of-signal activity can be used to understand changes in the enzymatic activity as they relate to the gene PTEN. Furthermore, this assay endpoint can be referred to as a primary readout, because this assay has produced multiple assay endpoints where this one serves a enzymatic activity function. To generalize the intended target to other relatable targets, this assay endpoint is annotated to the phosphatase intended target family, where the subfamily is dual-specific phosphatase.\nBinding assays used specific radioligands (tritiated, iodinated) with non-radioactive competitive displacement ligands in agonist or antagonist protocols (as indicated) and various reference compounds and inhibitors to titrate specific binding to receptors and transporters. Most enzyme assays (CYPs, kinases, phosphatases, proteases, HDACs) used recombinant protein and specific substrates (fluorescence mostly, some colorimetric and radioactive) and inhibitors, followed by a biochemical separation of substrate and product. All assays for the biochemical HTS were initially run in duplicate at a single concentration (10 uM for CYP450 assays and 25 uM for all others). […] Each assay was run with positive and negative controls, and concurrent controls on every plate. The follow-up (secondary) screen tested active chemical-pairs in concentration series, as well as a few additional assays not tested in the primary screen, some selected negative inactives, and several cases re-run in the concentration series for confirmatory purposes."}, "[4]": {"target": "human Protein Tyrosine Phosphatase Non-receptor Type 2 (PTPN2), PTPN2 (gene 5771) (UniProt P17706)", "sequence (P17706 whole entry, looked up)": "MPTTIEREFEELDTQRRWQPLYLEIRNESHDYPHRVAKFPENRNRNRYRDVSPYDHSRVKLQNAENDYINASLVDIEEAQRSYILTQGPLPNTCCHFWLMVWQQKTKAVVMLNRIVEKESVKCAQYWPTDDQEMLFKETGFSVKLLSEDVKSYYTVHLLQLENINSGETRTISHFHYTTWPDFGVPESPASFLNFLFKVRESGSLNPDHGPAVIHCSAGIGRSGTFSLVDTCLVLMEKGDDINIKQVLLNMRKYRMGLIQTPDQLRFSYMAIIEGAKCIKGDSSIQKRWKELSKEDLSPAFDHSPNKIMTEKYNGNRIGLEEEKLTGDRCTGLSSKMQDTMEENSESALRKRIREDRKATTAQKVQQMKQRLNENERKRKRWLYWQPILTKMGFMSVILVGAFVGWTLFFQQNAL", "assay": "NVS_ENZ_hPTPN2: NovaScreen (NVS) Enzymatic Assay for human Protein Tyrosine Phosphatase Non-receptor Type 2 (PTPN2) (AID 2283207)", "procedure,_shortened": "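Cell-free recombinant enzyme with fluorescent substrate, product separated by electrophoretic mobility shift; read 1 h after dosing. Primary screen single concentration (25 uM) in duplicate; actives followed in concentration series; loss of signal versus DMSO.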"}, "[5]": {"target": "Tyrosine-protein phosphatase non-receptor type 13 (Homo sapiens) (UniProt Q12923)", "sequence (Q12923 whole entry, looked up)": "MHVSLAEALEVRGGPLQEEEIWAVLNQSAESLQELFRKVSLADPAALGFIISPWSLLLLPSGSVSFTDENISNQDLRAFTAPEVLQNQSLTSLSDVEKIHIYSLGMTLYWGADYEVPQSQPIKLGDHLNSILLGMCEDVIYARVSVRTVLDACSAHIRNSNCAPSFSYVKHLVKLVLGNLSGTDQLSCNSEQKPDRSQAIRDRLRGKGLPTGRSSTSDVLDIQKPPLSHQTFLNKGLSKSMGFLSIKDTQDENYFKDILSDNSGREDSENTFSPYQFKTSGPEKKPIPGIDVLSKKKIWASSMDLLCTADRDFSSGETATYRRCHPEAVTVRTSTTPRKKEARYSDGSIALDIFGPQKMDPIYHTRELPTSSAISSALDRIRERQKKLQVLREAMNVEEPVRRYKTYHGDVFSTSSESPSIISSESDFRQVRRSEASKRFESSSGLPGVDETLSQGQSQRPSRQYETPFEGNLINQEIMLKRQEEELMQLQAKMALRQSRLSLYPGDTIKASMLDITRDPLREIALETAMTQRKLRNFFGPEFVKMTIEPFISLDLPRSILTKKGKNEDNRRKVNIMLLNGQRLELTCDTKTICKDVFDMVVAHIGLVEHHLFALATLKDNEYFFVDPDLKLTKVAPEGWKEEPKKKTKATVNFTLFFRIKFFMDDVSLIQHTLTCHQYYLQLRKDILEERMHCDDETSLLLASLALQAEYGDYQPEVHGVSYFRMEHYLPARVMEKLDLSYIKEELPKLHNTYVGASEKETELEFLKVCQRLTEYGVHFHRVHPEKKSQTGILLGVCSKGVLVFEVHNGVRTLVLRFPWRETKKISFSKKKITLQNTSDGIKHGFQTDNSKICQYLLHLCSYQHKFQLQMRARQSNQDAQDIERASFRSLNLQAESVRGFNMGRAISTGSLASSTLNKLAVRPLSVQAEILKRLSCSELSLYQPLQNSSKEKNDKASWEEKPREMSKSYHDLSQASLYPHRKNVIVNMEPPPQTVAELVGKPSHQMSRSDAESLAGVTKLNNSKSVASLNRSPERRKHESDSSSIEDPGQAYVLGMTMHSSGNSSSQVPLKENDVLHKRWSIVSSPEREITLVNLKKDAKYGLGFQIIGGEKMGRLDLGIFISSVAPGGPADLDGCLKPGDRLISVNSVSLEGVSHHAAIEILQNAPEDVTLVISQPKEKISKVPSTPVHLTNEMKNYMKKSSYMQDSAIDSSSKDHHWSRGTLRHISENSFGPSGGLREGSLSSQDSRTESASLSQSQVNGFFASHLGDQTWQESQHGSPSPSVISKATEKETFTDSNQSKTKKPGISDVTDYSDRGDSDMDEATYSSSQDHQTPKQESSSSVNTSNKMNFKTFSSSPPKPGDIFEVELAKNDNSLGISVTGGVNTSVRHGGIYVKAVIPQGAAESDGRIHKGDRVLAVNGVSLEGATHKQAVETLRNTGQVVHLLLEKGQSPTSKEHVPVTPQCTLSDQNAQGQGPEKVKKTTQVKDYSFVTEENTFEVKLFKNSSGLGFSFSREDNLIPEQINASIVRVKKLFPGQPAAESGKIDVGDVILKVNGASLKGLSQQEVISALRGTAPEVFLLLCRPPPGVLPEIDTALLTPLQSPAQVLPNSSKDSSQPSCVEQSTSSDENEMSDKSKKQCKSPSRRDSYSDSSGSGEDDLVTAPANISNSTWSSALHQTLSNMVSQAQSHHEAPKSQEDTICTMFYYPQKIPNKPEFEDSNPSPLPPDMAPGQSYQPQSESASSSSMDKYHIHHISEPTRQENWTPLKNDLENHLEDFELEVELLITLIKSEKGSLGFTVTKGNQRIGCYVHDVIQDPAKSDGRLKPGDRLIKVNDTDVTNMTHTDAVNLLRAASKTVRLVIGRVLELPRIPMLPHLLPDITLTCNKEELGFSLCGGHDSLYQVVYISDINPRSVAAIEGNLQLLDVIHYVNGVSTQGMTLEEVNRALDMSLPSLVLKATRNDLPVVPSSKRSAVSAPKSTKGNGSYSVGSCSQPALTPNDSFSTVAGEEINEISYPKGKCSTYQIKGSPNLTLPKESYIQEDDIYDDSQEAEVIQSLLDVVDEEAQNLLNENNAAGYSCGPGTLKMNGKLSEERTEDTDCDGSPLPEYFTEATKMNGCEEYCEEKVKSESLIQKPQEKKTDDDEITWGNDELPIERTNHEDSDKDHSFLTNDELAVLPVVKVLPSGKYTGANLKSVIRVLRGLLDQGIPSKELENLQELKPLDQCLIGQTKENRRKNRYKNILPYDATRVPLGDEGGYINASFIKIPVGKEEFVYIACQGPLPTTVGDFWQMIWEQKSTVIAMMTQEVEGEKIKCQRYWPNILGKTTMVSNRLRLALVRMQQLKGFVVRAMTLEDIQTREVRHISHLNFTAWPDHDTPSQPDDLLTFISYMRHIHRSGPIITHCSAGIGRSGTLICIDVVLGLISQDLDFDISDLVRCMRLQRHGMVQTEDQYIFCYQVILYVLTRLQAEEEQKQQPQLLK", "assay": "NVS_ENZ_hPTPN13: NovaScreen (NVS) Enzymatic Assay for human Protein Tyrosine Phosphatase Non-receptor Type 13 (PTPN13) (AID 2283205)", "procedure,_shortened": "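Cell-free assay of recombinant human PTPN13 with a fluorescent substrate, product separated by electrophoretic mobility shift and read 0.5 h after dosing. Primary screen at 25 uM in duplicate, then concentration-response up to 50 uM. Loss of signal fitted against DMSO.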"}, "[6]": {"target": "human Protein Tyrosine Phosphatase Non-receptor Type 1 (PTPN1), PTPN1 (gene 5770) (UniProt P18031)", "sequence (P18031 whole entry, looked up)": "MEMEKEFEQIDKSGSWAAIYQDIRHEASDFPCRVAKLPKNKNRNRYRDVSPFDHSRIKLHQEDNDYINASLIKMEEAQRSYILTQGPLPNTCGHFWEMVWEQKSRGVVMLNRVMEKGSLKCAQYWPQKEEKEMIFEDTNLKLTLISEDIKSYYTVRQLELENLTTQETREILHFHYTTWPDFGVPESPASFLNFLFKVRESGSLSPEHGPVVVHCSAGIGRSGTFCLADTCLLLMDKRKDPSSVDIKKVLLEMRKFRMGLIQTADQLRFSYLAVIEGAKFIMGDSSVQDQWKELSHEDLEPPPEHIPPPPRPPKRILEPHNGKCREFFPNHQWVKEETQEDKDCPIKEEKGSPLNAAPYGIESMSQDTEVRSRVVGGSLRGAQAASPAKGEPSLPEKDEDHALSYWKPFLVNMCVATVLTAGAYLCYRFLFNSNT", "assay": "NVS_ENZ_hPTPN1: NovaScreen (NVS) Enzymatic Assay for human Protein Tyrosine Phosphatase Non-receptor Type 1 (PTPN1) (AID 2283201)", "procedure,_shortened": "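Cell-free fluorogenic-substrate activity assay on recombinant enzyme, read 1.33 h after dosing by fluorescence and electrophoretic mobility shift; loss of signal vs DMSO baseline. Primary screen in duplicate at 25 uM, hits then run in concentration-response up to 50 uM.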"}, "[7]": {"target": "PPP2CA (gene 5515) (UniProt P67775)", "sequence (P67775 whole entry, looked up)": "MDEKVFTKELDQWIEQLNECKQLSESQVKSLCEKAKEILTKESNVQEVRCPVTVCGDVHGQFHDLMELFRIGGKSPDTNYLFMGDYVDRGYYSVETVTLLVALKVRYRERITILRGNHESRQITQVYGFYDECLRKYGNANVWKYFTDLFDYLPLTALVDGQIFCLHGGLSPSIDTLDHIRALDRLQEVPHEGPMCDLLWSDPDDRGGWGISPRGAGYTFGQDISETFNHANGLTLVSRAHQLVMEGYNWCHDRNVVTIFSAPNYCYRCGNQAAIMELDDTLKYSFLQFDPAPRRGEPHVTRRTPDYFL", "assay": "NVS_ENZ_hPPP2CA: NovaScreen (NVS) Enzymatic Assay for human Protein Phosphatase 2 Aatalytic subunit Alpha (PPP2CA) (AID 2283199)", "method": "as §1, with “NVS_ENZ_hPPP2CA” for “NVS_ENZ_hPTEN”, “1.33 hours” for “1 hour”, “plate.NVS_ENZ_hPPP2CA” for “plate.NVS_ENZ_hPTEN”, “NVS_ENZ_hPPP2CA,” for “NVS_ENZ_hPTEN,”, “PPP2CA.” for “PTEN.”, “serine/threonine” for “dual-specific”\n(§2) Binding assays used specific radioligands (tritiated, iodinated) with non-radioactive competitive displacement ligands in agonist or antagonist protocols (as indicated) and various reference compounds and inhibitors to titrate specific binding to receptors and transporters. Most enzyme assays (CYPs, kinases, phosphatases, proteases, HDACs) used recombinant protein and specific substrates (fluorescence mostly, some colorimetric and radioactive) and inhibitors, followed by a biochemical separation of substrate and product. All assays for the biochemical HTS were initially run in duplicate at a single concentration (10 uM for CYP450 assays and 25 uM for all others). Assay-chemical combinations meeting a pre-defined threshold (e.g., 30% inhibition and other criteria defined below) were then run in singleton concentration-response format with maximum concentration of 20 uM for CYPs and 50 uM for all others. Each assay was run with positive and negative controls, and concurrent controls on every plate. The follow-up (secondary) screen tested active chemical-pairs in concentration series, as well as a few additional assays not tested in the primary screen, some selected negative inactives, and several cases re-run in the concentration series for confirmatory purposes."}, "[8]": {"target": "Tyrosine-protein phosphatase non-receptor type 12 (Homo sapiens) (UniProt Q05209)", "sequence (Q05209 whole entry, looked up)": "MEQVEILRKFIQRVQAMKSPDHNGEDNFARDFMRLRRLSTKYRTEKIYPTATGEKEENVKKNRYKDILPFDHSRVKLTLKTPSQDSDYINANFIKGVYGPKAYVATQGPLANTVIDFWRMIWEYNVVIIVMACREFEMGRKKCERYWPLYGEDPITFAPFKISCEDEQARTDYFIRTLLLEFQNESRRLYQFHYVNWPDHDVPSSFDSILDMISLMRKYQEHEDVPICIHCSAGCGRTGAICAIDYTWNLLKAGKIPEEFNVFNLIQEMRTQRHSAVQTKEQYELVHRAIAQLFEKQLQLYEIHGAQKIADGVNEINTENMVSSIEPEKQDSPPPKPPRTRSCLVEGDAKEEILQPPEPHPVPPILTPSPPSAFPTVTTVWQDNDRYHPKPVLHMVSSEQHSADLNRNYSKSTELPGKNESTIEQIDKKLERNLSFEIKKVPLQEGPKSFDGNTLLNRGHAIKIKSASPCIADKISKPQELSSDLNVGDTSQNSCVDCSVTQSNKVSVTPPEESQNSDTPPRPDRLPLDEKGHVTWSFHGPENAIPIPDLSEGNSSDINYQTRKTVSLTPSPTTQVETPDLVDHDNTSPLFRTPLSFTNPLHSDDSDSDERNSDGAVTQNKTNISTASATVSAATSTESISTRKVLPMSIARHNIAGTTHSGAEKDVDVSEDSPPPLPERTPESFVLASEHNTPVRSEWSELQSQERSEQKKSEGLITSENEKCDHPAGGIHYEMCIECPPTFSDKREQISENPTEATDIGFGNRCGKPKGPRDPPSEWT", "assay": "NVS_ENZ_hPTPN12: NovaScreen (NVS) Enzymatic Assay for human Protein Tyrosine Phosphatase Non-receptor Type 12 (PTPN12) (AID 2283204)", "method": "as §1, with “NVS_ENZ_hPTPN12” for “NVS_ENZ_hPTEN”, “1.33 hours” for “1 hour”, “plate.NVS_ENZ_hPTPN12” for “plate.NVS_ENZ_hPTEN”, “NVS_ENZ_hPTPN12,” for “NVS_ENZ_hPTEN,”, “PTPN12.” for “PTEN.”, “non-receptor tyrosine” for “dual-specific”\nas §2"}, "[9]": {"target": "Tyrosine-protein phosphatase non-receptor type 14 (Homo sapiens) (UniProt Q15678)", "assay": "NVS_ENZ_hPTPN14: NovaScreen (NVS) Enzymatic Assay for human Protein Tyrosine Phosphatase Non-receptor Type 14 (PTPN14) (AID 2283206)", "procedure,_shortened": "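Cell-free recombinant human PTPN14 with fluorescent substrate, read 0.5 h after dosing by fluorescence and electrophoretic mobility shift separating substrate from product. Primary screen at 25 uM in duplicate; hits run to 50 uM maximum; loss of signal versus DMSO.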"}, "[10]": {"target": "human Protein Phosphatase, Mg2+/Mn2+ Dependent 1A (PPM1A), PPM1A (gene 5494) (UniProt P35813)", "assay": "NVS_ENZ_hPPM1A: NovaScreen (NVS) Enzymatic Assay for human Protein Phosphatase, Mg2+/Mn2+ Dependent 1A (PPM1A) (AID 2283198)", "procedure,_shortened": "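Cell-free recombinant PPM1A phosphatase assay with fluorescent substrate, read 1 h after dosing by electrophoretic mobility shift. Chemicals screened in duplicate at 25 uM, then in concentration-response up to 50 uM; loss of activity versus DMSO.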"}}, "note": "Where “and” joins values, the source holds several entries; their conditions need not be identical. Identical values can stand only once. Records with an inconclusive call do not appear. A structure can be active in one record and inactive in another. Calls of active or inactive are those of the source. How the source made its calls: active means hit-call score of the fitted dose curve at least 0.9, where 1 is the maximum; inconclusive means response in the unintended direction; inactive means score below 0.9."}
{"smiles": "[2H]C1([2H])[n+]2ccccc2-c2cccc[n+]2C1([2H])[2H]", "values": [{"measurement": "AC50", "setting": "[1]", "result": "4.96 µM (active)"}, {"measurement": "outcome", "setting": "[2]", "result": "inactive"}, {"measurement": "AC50", "setting": "[3]", "result": "2.29 nM (active)"}]}
{"smiles": "O=C1c2ccccc2C(=O)N1SC(Cl)(Cl)Cl", "values": [{"measurement": "outcome", "setting": "[4]", "result": "inactive"}]}
{"smiles": "COC(=O)c1ccccc1S(=O)(=O)NC(=O)N(C)c1nc(C)nc(OC)n1", "values": [{"measurement": "outcome", "setting": "[1]", "result": "inactive"}, {"measurement": "outcome", "setting": "[5]", "result": "inactive"}, {"measurement": "outcome", "setting": "[4]", "result": "inactive"}]}
{"smiles": "C#CCN1C(=O)COc2cc(F)c(N3C(=O)C4=C(CCCC4)C3=O)cc21", "values": [{"measurement": "outcome", "setting": "[4]", "result": "inactive"}]}
{"smiles": "CN1CSC(=S)N(C)C1", "values": [{"measurement": "outcome", "setting": "[4]", "result": "inactive"}]}
{"smiles": "Cc1[nH]c(=O)n(C(C)(C)C)c(=O)c1Cl", "values": [{"measurement": "outcome", "setting": "[6]", "result": "inactive"}]}
{"smiles": "O=C(O)C(F)(F)C(F)(F)C(F)(F)C(F)(F)C(F)(F)C(F)(F)C(F)(F)F", "values": [{"measurement": "AC50", "setting": "[7]", "result": "25 µM (active)"}, {"measurement": "AC50", "setting": "[1]", "result": "0.493 µM (active)"}, {"measurement": "outcome", "setting": "[6]", "result": "inactive"}, {"measurement": "outcome", "setting": "[2]", "result": "inactive"}, {"measurement": "outcome", "setting": "[3]", "result": "inactive"}, {"measurement": "outcome", "setting": "[8]", "result": "inactive"}, {"measurement": "outcome", "setting": "[5]", "result": "inactive"}, {"measurement": "outcome", "setting": "[4]", "result": "inactive"}]}
{"smiles": "CCS(=O)(=O)c1cccnc1S(=O)(=O)NC(=O)Nc1nc(OC)cc(OC)n1", "values": [{"measurement": "outcome", "setting": "[3]", "result": "inactive"}]}
{"smiles": "CC(C)(C)C(O)/C(=C\\c1ccc(Cl)cc1Cl)n1cncn1", "note": "(configuration not stated)", "values": [{"measurement": "outcome", "setting": "[4]", "result": "inactive"}]}
{"smiles": "CC[C@H](C)[C@H]1O[C@]2(C=C[C@@H]1C)C[C@@H]1C[C@@H](C/C=C(\\C)[C@@H](O[C@H]3C[C@H](OC)[C@@H](O[C@H]4C[C@H](OC)[C@@H](O)[C@H](C)O4)[C@H](C)O3)[C@@H](C)/C=C/C=C3\\CO[C@@H]4[C@H](O)C(C)=C[C@@H](C(=O)O1)[C@]34O)O2", "note": "(tested in a mixture with another compound)", "values": [{"measurement": "outcome", "setting": "[2]", "result": "inactive"}, {"measurement": "AC50", "setting": "[4]", "result": "41.1 µM (active)"}]}
{"smiles": "CC(C)(C)C(O)C(Oc1ccc(Cl)cc1)n1cncn1", "note": "(configuration not stated)", "values": [{"measurement": "outcome", "setting": "[7]", "result": "inactive"}, {"measurement": "outcome", "setting": "[3]", "result": "inactive"}, {"measurement": "outcome", "setting": "[8]", "result": "inactive"}, {"measurement": "outcome", "setting": "[5]", "result": "inactive"}, {"measurement": "outcome", "setting": "[4]", "result": "inactive"}]}
{"smiles": "O=[N+]([O-])c1c(Cl)c(Cl)c(Cl)c(Cl)c1Cl", "values": [{"measurement": "outcome", "setting": "[1]", "result": "inactive"}]}
{"smiles": "N#CN", "values": [{"measurement": "outcome", "setting": "[1]", "result": "inactive"}]}
{"smiles": "ClC1C(Cl)C(Cl)C(Cl)C(Cl)C1Cl", "note": "(configuration not stated)", "values": [{"measurement": "outcome", "setting": "[3]", "result": "inactive"}]}
{"smiles": "N#Cc1c(Cl)c(Cl)c(Cl)c(C#N)c1Cl", "values": [{"measurement": "outcome", "setting": "[6]", "result": "inactive"}, {"measurement": "AC50", "setting": "[2]", "result": "40 µM (active)"}, {"measurement": "outcome", "setting": "[3]", "result": "inactive"}]}
{"smiles": "Oc1cc(Cl)ccc1Oc1ccc(Cl)cc1Cl", "values": [{"measurement": "outcome", "setting": "[7]", "result": "inactive"}, {"measurement": "outcome", "setting": "[2]", "result": "inactive"}, {"measurement": "outcome", "setting": "[8]", "result": "inactive"}]}
{"smiles": "C[C@H]1[C@H](c2ccc(Cl)cc2)SC(=O)N1C(=O)NC1CCCCC1", "values": [{"measurement": "outcome", "setting": "[9]", "result": "inactive"}]}
{"smiles": "O=S(=O)(O)C(F)(F)C(F)(F)C(F)(F)C(F)(F)C(F)(F)C(F)(F)C(F)(F)C(F)(F)F", "values": [{"measurement": "outcome", "setting": "[10]", "result": "inactive"}, {"measurement": "AC50", "setting": "[7]", "result": "7.02 µM (active) and 5.37 µM (active)"}, {"measurement": "AC50", "setting": "[1]", "result": "11.5 µM (active) and 18.4 µM (active)"}, {"measurement": "AC50", "setting": "[6]", "result": "26.9 µM (active)"}, {"measurement": "outcome", "setting": "[6]", "result": "inactive"}, {"measurement": "AC50", "setting": "[2]", "result": "19.6 µM (active) and 15.5 µM (active)"}, {"measurement": "AC50", "setting": "[3]", "result": "7.35 µM (active) and 26.9 µM (active)"}, {"measurement": "AC50", "setting": "[8]", "result": "20.7 µM (active) and 30 µM (active) and 30.1 µM (active)"}, {"measurement": "AC50", "setting": "[5]", "result": "10.5 µM (active) and 36.6 µM (active)"}, {"measurement": "AC50", "setting": "[4]", "result": "38.9 µM (active)"}]}
